Measured values as given in PubChem BioAssay (NCATS).
Inconclusive results are not listed. A call without a number means that no potency is given here. The source made the active and inactive calls. Calls follow the shape of the dose curve; as a rule, active = well fitted inhibition curve with a large enough effect; inconclusive = small, poorly fitted or top-dose-only effect; inactive = flat fitted curve, though single readings scatter.

System: Zika virus NS2B-NS3 protease
Assay: Primary screen GU AMC qHTS for Zika virus inhibitors (AID 1347154); also: nearly all actives have a fitted effect of over 70% in size
Settings: Zika NS2B-NS3 unlinked protease, AMC fluorogenic substrate; series mostly up to 54.1 µM
In short: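 Unlinked Zika NS2B hydrophilic domain–NS3 protease complex at 25 nM in 10 mM Tris-HCl pH 8.0, 0.01% Tween 20, with an AMC peptide substrate. Fluorescence change (340/450 nm) over 15 min at room temperature, normalized to controls, fitted to 4-parameter Hill.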
Potency is read from the fitted curve at half-maximal effect.

SMILES	Potency
C[N+]1(C)[C@@H]2CC(OC(=O)[C@H](CO)c3ccccc3)C[C@H]1[C@H]1O[C@@H]12 (stereo partly drawn)	inactive
COc1cccc2c1CCCC2CCCN1CCN(C2CCCCC2)CC1 (stereo not drawn)	inactive
NC(=O)NN=Cc1ccc([N+](=O)[O-])o1	inactive
CC(C)(C)COc1ccc(-n2cc(C(=O)O)cn2)cc1C#N	inactive
CC(C)n1cnc2c(NCCCCCCNC(=O)OC(C)(C)C)nc(NCCO)nc21	inactive
NC(CO)(CO)CCc1ccc(Sc2cccc(OCc3ccccc3)c2)cc1Cl	inactive
COc1cc(NC(=O)c2ccc(-c3ccc(Cl)cc3)o2)cc(OC)c1	inactive
CCC(=O)O[C@]1(C(=O)CO)CC[C@H]2[C@@H]3CCC4=CC(=O)CC[C@]4(C)[C@@H]3CC[C@@]21C	inactive
COc1ccc(-c2coc3cc(O)ccc3c2=O)cc1	26.7 µM (active)
O=c1cc(-c2ccc(O)cc2)oc2cc(O)cc(O)c12	inactive
OC[C@@H](O)[C@H](O)[C@H](O)[C@@H](O)CO	inactive
NC[C@@H]1O[C@@H](O[C@H]2[C@@H](O)[C@H](O[C@@H]3[C@@H](O)[C@@H](N)C[C@H](N)[C@H]3O[C@H]3O[C@H](CN)[C@@H](O)[C@@H](O)[C@H]3N)O[C@H]2CO)[C@H](N)[C@@H](O)[C@@H]1O	inactive
CC1(C)CCC[C@@]2(C)[C@@H]1CC[C@@]1(C)OC(=O)C[C@H]21	inactive
CC[C@]1(O)C[C@@H]2CN(CCc3c([nH]c4ccccc34)[C@@](C(=O)OC)(c3cc4c(cc3OC)N(C=O)[C@@H]3C45CCN4CC=C[C@](CC)([C@H]45)[C@@H](OC(C)=O)[C@]3(O)C(=O)OC)C2)C1 (stereo partly drawn)	inactive
O=C(N[C@@H](c1ccccc1)[C@@H]1CCCCN1)c1cccc(C(F)(F)F)c1Cl	inactive
O=C(O)c1ccc(-c2cc3cccnc3c(-c3ccc4nonc4c3)n2)cc1	inactive
OC[C@H]1O[C@@H](n2cnc3c2NC=NC[C@@H]3O)C[C@H]1O	inactive
COC(=O)C1=CO[C@@H](O)[C@@H]2C(CO)=CC[C@@H]12	inactive
Cc1ccc(/C=N/NC(=O)c2ccccc2Oc2ccccc2)o1	inactive

SMILES	Potency
CC(C)C[C@H](CC(=O)O)C(=O)N[C@@H](Cc1c[nH]c2ccccc12)C(=O)N[C@@H](C)c1ccccc1	inactive
O=c1c(-c2ccc(O)cc2)coc2cc(O[C@@H]3O[C@H](CO)[C@H](O)[C@H](O)[C@H]3O)ccc12	inactive
CC[C@@]1(O)C[C@H](O[C@H]2C[C@H](N(C)C)[C@H](O[C@H]3C[C@H](O)[C@H](O[C@H]4CCC(=O)[C@H](C)O4)[C@H](C)O3)[C@H](C)O2)c2c(cc3c(c2O)C(=O)c2c(O)cccc2C3=O)[C@@H]1C(=O)OC	inactive
C[C@@H](O)[C@H]1C(=O)N2C(C(=O)O)=C(S[C@@H]3CN[C@H](C(=O)N(C)C)C3)[C@H](C)[C@H]12	inactive
CCC(=O)NC[C@H](Cc1ccc(OCCc2nc(-c3ccccc3)oc2C)cc1)NC(C)=CC(=O)c1ccc(C(F)(F)F)cc1	inactive
COc1ccc(-n2c(C)c([N+](=O)[O-])c3ccc(O)cc32)cc1	inactive
NC1CCC(Nc2nc(Nc3ccc(C(=O)N4CCCCC4)cc3)c3ncn(-c4cccc(F)c4)c3n2)CC1 (stereo not drawn)	inactive
NC(=O)[C@@H](CCC(F)(F)F)N(Cc1ccc(-c2ncon2)cc1F)S(=O)(=O)c1ccc(Cl)cc1	inactive
CCCCCCCCCCCC1=C(O)C(=O)C=C(O)C1=O	inactive
Oc1ccc(C2=Cc3ccc(O)cc3OC2)cc1	inactive
Cc1[nH]c(C=C2C(=O)Nc3ccc(S(=O)(=O)Cc4c(Cl)cccc4Cl)cc32)c(C)c1C(=O)N1CCC[C@H]1CN1CCCC1	inactive
CCOC(=O)O[C@]1(C(=O)OCCl)CC[C@@H]2[C@H]3CCC4=CC(=O)C=C[C@]4(C)[C@@H]3[C@@H](O)C[C@@]21C	inactive
O=C(NCc1ccncc1)C12C[C@H]3C[C@@H](C1)CC(c1ccc(Cl)cc1)(C3)C2	inactive
NC1=N[C@@]2(c3cc(NC(=O)c4ccc(F)cn4)ccc3F)COC[C@@H]2CS1	inactive
Cc1c(O)cccc1C(=O)N[C@@H](CSc1ccccc1)[C@H](O)CN1C[C@H]2CCCC[C@@H]2C[C@@H]1C(=O)NC(C)(C)C	inactive
C[C@]12CC[C@@H]3c4ccc(O)cc4CC[C@H]3[C@H]1C[C@@H](O)[C@H]2O	inactive
CC1(C)O[C@H]2C[C@@H]3[C@H]4CCC5=CC(=O)C=C[C@]5(C)[C@@]4(F)[C@@H](O)C[C@]3(C)[C@]2(C(=O)CO)O1	inactive
C[N+](C)(C)CC(=O)O	inactive
O=c1c(-c2ccc(O)cc2)coc2cc(OC3O[C@H](CO)[C@H](O)[C@H](O)[C@H]3O)cc(O)c12 (stereo partly drawn)	inactive
